The values that follow come from PubChem BioAssay.

Assay [1] in a line: compounds binding Alexa647 anti-His antibody – biochemical, small-molecule microarray, 635 nm fluorescence, artefact control for SMM control protein annotation, primary screen (AID 1128).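 Further: score merges feature fluorescence with signal-to-noise for each printed compound spot.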 Conditions: higher = more signal.
The subject of assay [2] is Human papillomavirus type 1a E7 protein (residues 1-88). The assay is described as follows: HPV1a E7 small-molecule binders, primary screen, biochemical, small-molecule microarray, residues 1-88, 635 nm (AID 1129). Conditions: small-molecule microarray binding, fluorescence 635 nm; higher = more signal.
Assay [3] addresses Focal adhesion kinase 1 (Homo sapiens) (UniProt Q05397). Kind of assay: PTK2 protein binding on printed compound slides – biochemical, small-molecule microarray, 635/667 nm fluorescence, BSA, DTT, primary screen (AID 1130).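 Further: composite of spot emission at 667 nm and signal to noise over triplicate slides.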 The settings on record: 635 nm fluorescence, higher = more signal.
Assay [4] relates to Fibrinogen (Alexa647-labelled). Kind of assay: Alexa647-fibrinogen binding to printed small molecules – biochemical, small-molecule microarray, 635/667 nm fluorescence, artefact control for SMM control-protein annotation, profiling panel (AID 1131).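 Further: z-score merges 667 nm fluorescence with per-spot signal-to-noise over triplicate slides.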 Conditions: fibrinogen-A647 binding fluorescence, higher = more signal.
Assay [5] deals with Follistatin (Homo sapiens) (UniProt P19883). Kind of assay: FST protein binding to printed compounds – biochemical, small-molecule microarray, 635/667 nm fluorescence, primary screen (AID 1132). The settings on record: 635 nm fluorescence, higher = more signal.
Chain of Follistatin (Homo sapiens) (P19883 whole entry, looked up): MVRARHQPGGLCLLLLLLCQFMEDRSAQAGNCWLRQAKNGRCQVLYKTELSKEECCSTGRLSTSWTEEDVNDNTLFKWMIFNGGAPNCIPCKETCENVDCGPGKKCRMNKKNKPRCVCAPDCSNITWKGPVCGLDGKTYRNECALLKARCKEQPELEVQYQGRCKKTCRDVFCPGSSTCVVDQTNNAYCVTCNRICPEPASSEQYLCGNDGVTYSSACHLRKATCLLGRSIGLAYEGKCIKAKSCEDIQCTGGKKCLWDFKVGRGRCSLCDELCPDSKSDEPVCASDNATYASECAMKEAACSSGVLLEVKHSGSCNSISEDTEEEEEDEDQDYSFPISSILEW
In assay [6] the target is Fibroblast growth factor 2 (Homo sapiens) (UniProt P09038). The assay is described as follows: basic fibroblast growth factor binding to printed compounds – biochemical, small-molecule microarray, 635/667 nm fluorescence, primary screen (AID 1133). Conditions: FGF2, fluorescence 635/667, higher = more signal.
Chain of Fibroblast growth factor 2 (Homo sapiens) (P09038 whole entry, looked up): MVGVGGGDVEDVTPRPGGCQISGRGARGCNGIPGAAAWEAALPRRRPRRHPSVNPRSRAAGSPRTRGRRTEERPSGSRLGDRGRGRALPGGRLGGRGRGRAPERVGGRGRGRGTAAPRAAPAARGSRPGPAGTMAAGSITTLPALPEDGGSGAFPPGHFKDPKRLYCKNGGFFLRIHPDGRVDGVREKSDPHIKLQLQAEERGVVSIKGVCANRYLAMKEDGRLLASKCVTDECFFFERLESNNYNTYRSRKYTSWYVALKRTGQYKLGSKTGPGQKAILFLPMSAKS
Assay [7] in a line: JC-1 mitochondrial potential readout, lung cancer cells – cell-based, A549, JC-1 fluorescence, basal, 24 h, 100 nL, profiling panel (AID 1138).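 Further: A549 lung adenocarcinoma cells under basal conditions with no added stimulus; test concentration not given here.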 The settings on record: higher = more signal.
A further assay deals with Lefty1. The assay is described as follows: Lefty1 protein binding to printed compounds – biochemical, small-molecule microarray, 635/667 nm fluorescence, primary screen (AID 1139). The settings on record: fluorescence 635/667, higher = more signal.
Assay [8] relates to wheat germ agglutinin (Triticum aestivum), Alexa647-labelled. Kind of assay: Alexa647-WGA lectin binding to printed small molecules – biochemical, small-molecule microarray, 635/667 nm fluorescence, artefact control for SMM control-protein annotation, profiling panel (AID 1140).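 Further: score merges 667 nm feature emission with signal to noise over triplicate slides.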 Conditions: WGA-A647 binding, 635 nm fluorescence, higher = more signal.
In assay [9] the target is Luciferin 4-monooxygenase (Photinus pyralis) (UniProt P08659). The assay is described as follows: inhibition of purified Photinus pyralis luciferase – biochemical, luminescence, purified enzyme, 2006 set, primary screen (AID 1141).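 Further: cell-free assay with purified firefly luciferase at 100 ng per well in PBS; test concentration not given here.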 Conditions: purified firefly luciferase, SteadyGlo luminescence, 30 min; higher = more signal, called active from +8 up or from −8 down.
Chain of Luciferin 4-monooxygenase (Photinus pyralis) (P08659 whole entry, looked up): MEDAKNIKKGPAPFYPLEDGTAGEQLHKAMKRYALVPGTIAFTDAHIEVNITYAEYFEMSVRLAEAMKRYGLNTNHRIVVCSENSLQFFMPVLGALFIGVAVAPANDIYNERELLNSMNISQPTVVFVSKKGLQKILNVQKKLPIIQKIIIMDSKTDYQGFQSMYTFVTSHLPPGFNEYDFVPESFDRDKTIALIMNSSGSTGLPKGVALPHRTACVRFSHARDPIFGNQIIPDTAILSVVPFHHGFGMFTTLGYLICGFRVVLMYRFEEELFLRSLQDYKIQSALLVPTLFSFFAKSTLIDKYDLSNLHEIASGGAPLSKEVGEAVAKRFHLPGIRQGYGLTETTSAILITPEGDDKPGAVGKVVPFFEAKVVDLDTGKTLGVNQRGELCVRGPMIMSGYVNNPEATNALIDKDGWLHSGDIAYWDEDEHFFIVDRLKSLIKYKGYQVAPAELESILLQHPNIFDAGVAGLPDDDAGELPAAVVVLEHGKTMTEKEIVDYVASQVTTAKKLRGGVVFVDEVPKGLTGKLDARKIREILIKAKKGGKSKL
Assay [10] relates to Wnt5a (protein binding on small-molecule microarray). The assay is described as follows: small molecules binding Wnt5a protein – biophysical, small-molecule microarray, 635/667 nm fluorescence, primary screen (AID 1142).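 Further: fluorescence read at 667 nm with signal to noise per printed feature.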 Conditions: 635 nm fluorescence, higher = more signal.
A short description of assay [11]: ATP-based viability of Huh7 replicon cells – cell-based, CellTiter-Glo luminescence, basal, 48 h, cytotoxicity control for HCV replication inhibitor project, primary screen (AID 1143).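 Further: Huh7 hepatoma cells carrying a hepatitis C replication reporter with no stimulus; test concentration not given here.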 Conditions: higher = more signal, called active from +8 up or from −8 down.
Assay [12] in a line: Pseudomonas biofilm growth suppression – PAO1 strain, BacTiter-Glo luminescence, LB-PBS, primary screen (AID 1144). The settings on record: P. aeruginosa PAO1 biofilm, 12 h, higher = more signal.
Assay [13] in a line: basal CRE-LacZ reporter activity in PC12 – cell-based, unstimulated, primary screen (AID 1145). The settings on record: no forskolin, luminescence, 4.5 h, higher = more signal, called active from +8 up or from −8 down.
Assay [14] can be described thus: forskolin-driven CRE-LacZ activity in PC12 – cell-based, CRE-LacZ reporter, forskolin-stimulated, primary screen (AID 1146).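 Further: PC12 cells with 6xCRE LacZ reporter stimulated by forskolin 10 µM; beta-galactosidase reporter signal reflecting CREB driven transcription.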 The settings on record: luminescence, 4.5 h, higher = more signal, called active from +8 up or from −8 down.
Assay [15] concerns the target Streptavidin (Streptomyces avidinii) (UniProt P22629). Kind of assay: compounds binding control protein streptavidin – biophysical, small-molecule microarray, 635/667 nm fluorescence, artefact control for SMM compound annotation, primary screen (AID 1147).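 Further: signal reflects streptavidin binding to arrayed compounds as a control protein.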 The settings on record: higher = more signal.
Assay [16] in a line: probe aInhba binding on compound microarray – biochemical, small-molecule microarray, 635/667 nm fluorescence, primary screen (AID 1148).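 Further: score merges 667nm spot fluorescence with signal-to-noise for antibody binding to printed compounds.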 The settings on record: higher = more signal.
Assay [17] addresses Torsin-1A (Homo sapiens) (UniProt O14656). The assay is described as follows: TOR1A wild-type binding on microarray – cell lysate, small-molecule microarray, lysate, 635/667 nm, primary screen (AID 1149). The settings on record: COS7 hTOR1A-WT lysate, 635 nm fluorescence, higher = more signal.
Assay [18] shares this target. The assay is described as follows: torsin A mutant lysate binding on microarrays – cell lysate, small-molecule microarray, COS7 lysate, 635/667 nm fluorescence, primary screen (AID 1150).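 Further: score pools 667 nm emission and signal to noise measuring lysate protein binding.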 Conditions: COS7 hTOR1A mutant lysate, 635 nm fluorescence, higher = more signal.
For assay [19], the system named is Sonic hedgehog protein (Shh). The assay is described as follows: Sonic hedgehog microarray binding compounds – biochemical, small-molecule microarray, 635/667 nm fluorescence, primary screen (AID 1151).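 Further: Shh protein binding to compounds spotted on small-molecule microarray slides; score combines spot fluorescence intensity with signal-to-noise across triplicate slides.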 Conditions: 635 nm fluorescence, higher = more signal.

Active and inactive are the calls of the source. Unless noted, how the calls were made is not given here.

Chain of Focal adhesion kinase 1 (Homo sapiens) (Q05397 whole entry, looked up): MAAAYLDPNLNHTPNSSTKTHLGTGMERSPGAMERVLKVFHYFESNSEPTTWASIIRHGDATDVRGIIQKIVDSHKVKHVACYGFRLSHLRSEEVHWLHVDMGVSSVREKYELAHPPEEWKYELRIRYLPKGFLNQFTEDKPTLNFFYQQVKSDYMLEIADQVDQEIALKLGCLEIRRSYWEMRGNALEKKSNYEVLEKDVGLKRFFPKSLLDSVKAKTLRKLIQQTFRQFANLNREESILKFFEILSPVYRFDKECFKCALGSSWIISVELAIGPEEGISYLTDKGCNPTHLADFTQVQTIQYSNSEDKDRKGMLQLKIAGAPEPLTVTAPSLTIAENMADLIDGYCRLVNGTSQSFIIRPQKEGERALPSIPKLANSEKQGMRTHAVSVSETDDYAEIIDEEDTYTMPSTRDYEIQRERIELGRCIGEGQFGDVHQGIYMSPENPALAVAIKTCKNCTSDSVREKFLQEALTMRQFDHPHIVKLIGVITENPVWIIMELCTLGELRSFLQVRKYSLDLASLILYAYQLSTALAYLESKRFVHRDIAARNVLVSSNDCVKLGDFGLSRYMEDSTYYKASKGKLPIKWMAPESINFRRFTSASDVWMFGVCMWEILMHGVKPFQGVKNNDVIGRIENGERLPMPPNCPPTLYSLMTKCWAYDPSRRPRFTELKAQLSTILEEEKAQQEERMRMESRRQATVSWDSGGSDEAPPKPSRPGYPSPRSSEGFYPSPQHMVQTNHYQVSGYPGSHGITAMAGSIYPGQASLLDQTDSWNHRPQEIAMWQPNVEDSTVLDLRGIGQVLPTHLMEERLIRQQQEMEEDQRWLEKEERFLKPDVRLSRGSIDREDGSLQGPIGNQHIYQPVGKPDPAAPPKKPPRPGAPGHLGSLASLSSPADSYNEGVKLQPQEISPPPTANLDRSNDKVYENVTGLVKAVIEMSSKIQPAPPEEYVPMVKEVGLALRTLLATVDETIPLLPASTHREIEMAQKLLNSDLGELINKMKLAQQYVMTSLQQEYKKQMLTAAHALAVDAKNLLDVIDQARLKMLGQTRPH
Chain of Streptavidin (Streptomyces avidinii) (P22629 whole entry, looked up): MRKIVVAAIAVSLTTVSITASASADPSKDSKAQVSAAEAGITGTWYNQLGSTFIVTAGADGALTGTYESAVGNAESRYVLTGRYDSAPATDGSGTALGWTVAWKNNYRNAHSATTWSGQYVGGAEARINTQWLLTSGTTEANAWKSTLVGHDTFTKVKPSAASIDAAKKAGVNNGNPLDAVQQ
Chain of Torsin-1A (Homo sapiens) (O14656 whole entry, looked up): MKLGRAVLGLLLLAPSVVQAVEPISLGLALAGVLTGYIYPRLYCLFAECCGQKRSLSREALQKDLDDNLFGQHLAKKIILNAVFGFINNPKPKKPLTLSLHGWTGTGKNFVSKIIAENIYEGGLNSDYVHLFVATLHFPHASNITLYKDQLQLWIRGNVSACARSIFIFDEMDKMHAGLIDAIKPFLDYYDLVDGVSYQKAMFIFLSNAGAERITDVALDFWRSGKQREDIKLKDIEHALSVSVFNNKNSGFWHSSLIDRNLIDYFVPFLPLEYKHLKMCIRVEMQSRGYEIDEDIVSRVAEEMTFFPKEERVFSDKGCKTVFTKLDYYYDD

Regarding `CCC[C@@H]1C[C@@]1(CCC)[C@@H](NP(=O)(c1ccccc1)c1ccccc1)c1ccc(Cl)cc1`, the composite z-score in [1] was -0.649; in assay [2], -0.472; in assay [3], -0.371; in assay [4] it was -0.428; in assay [5] it was -0.216; in assay [6] it was -0.475. Further, the composite z-score in the assay on Lefty1 is -0.413; in assay [8], -0.619; in assay [10] it was -0.298; in assay [15], -0.749; in assay [16], -0.232; with Torsin-1A (Homo sapiens) [17] it was -0.753. Also, the composite z-score with Torsin-1A (Homo sapiens) [18] was -0.731; in assay [19], -0.447. The z-score in [7] is -1.22; in assay [9], 1.71 (inactive); in [11], -1.4 (inactive); in assay [12] it was 0.22 (inactive); in assay [13], 0.0007 (inactive); in assay [14], -0.113 (inactive).

In the case of `[N-]=[N+]=Nc1ccccc1[C@@H]1OC(c2ccc(OCCCO)cc2)=N[C@]1(CCS(=O)(=O)c1ccccc1)C(=O)NCCN1CCOCC1`, the composite z-score in assay [1] was 0.903; in assay [2] it was 1.28; in assay [3], -0.018; in assay [4], 0.962; in [5] it was 1.14; in assay [6], -0.29. The composite z-score with Lefty1 was 0.393; in assay [8] it was 1.04; in assay [10] it was 0.391; in assay [15] it was 0.637; in [16], 0.109; with Torsin-1A (Homo sapiens) [17], 1.13. Besides, the composite z-score was 1.15 with Torsin-1A (Homo sapiens) [18] and -0.252 in assay [19]. The z-score in assay [7] is -0.377; in assay [9] it was -8.81 (active); in assay [11], -4.79 (inactive); in [12], -0.124 (inactive); in assay [13] it was 0.549 (inactive); in assay [14], -1.18 (inactive).

As to `COC(=O)[C@@]1(Cc2ccc(OC)cc2)[C@H]2c3cc(C(=O)N(C)C)n(Cc4nc5ccccc5[nH]4)c3C[C@H]2CN1C(=O)c1ccccc1`, the composite z-score in assay [1] was 1.39; in assay [2], 1.26; in assay [3], 1.34; in assay [4] it was 0.991; in assay [5], 0.907; in assay [6], -0.295. Moreover, the composite z-score is -0.117 in the assay on Lefty1; 1.35 in assay [8]; 0.38 in assay [10]; 1.12 in assay [15]; 0.698 in assay [16]; 0.314 with Torsin-1A (Homo sapiens) [17]. Besides, the composite z-score with Torsin-1A (Homo sapiens) [18] was 0.432; in assay [19], -0.388. In addition, the z-score in assay [7] was 1.95; in assay [9], 2.41 (inactive); in assay [11], -3.83 (inactive); in assay [12], 0.179 (inactive); in assay [13], -0.375 (inactive); in assay [14], -0.139 (inactive).

As for `CC=CC(O)C1C=CC2C(=O)N(c3ccccc3)C(=O)C2N1Nc1ccc([N+](=O)[O-])cc1` (stereo not given), the composite z-score in [1] worked out at 1.58; in assay [2], 0.644; in assay [3], 0.427; in [4], 0.752; in assay [5], 0.495; in assay [6], 0.194. Moreover, the composite z-score in the assay on Lefty1 is 0.112; in assay [8], 0.645; in assay [10] it was -0.0454; in assay [15], 0.395; in assay [16] it was -0.162; in the assay with Torsin-1A (Homo sapiens) [17] it was 0.463. The composite z-score is -0.213 in the assay with Torsin-1A (Homo sapiens) [18] and 0.224 in [19]. The z-score in [7] was -0.645; in assay [9], 1.28 (inactive); in [11], 0.612 (inactive); in assay [12], 0.698 (inactive); in assay [13], -0.415 (inactive); in assay [14] it was 0.0268 (inactive).

With `COc1ccccc1CN1C(=O)c2ccccc2[C@](Cc2ccccc2I)(C(=O)NC(C)C)[C@@H]1c1ccc(CO)cc1`, the composite z-score worked out at 1.94 in assay [1]; 1.24 in [2]; 0.629 in [3]; 0.983 in assay [4]; 1.14 in assay [5]; 0.506 in [6]. In addition, the composite z-score stood at 0.773 with Lefty1; 1.16 in [8]; 0.449 in assay [10]; 1.13 in [15]; 0.0422 in assay [16]; 0.667 with Torsin-1A (Homo sapiens) [17]. Moreover, the composite z-score with Torsin-1A (Homo sapiens) [18] turned out to be 1.08; in [19] it was 1.78. The z-score was 1.86 in [7]; 1.35 (inactive) in assay [9]; -3.63 (inactive) in [11]; 0.0633 (inactive) in assay [12]; -0.0243 (inactive) in assay [13]; 1.08 (inactive) in [14].
